Composite z-score and z-score data for 5 compounds are collected here from PubChem BioAssay.

The nature of experiment [1]: binders of probe aFSTL3 on microarray, primary screen, stem cell growth factor project, biochemical, small-molecule microarray, fluorescence 635/667 (AID 1064).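 Note: measures binding of the biotinylated anti-FSTL3 antibody to printed compounds.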 The conditions noted are these: higher = more signal.
A short description of experiment [2]: binders from COS7 lysate, DM2A8 probe, primary screen, torsin A project, cell lysate, small-molecule microarray, fluorescence 635/667 (AID 1065). Conditions: higher = more signal, COS7 lysate expressing mutant human TOR1A.
The nature of experiment [3]: binders of probe aFGF2 on microarray, primary screen, stem cell growth factor project, biochemical, small-molecule microarray, fluorescence 635/667 (AID 1067).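 Note: measures binding of biotinylated aFGF2 protein to printed compounds on slides; z-score merges feature fluorescence and signal-to-noise across triplicate slides.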 The conditions noted are these: higher = more signal.
Experiment [4] can be described thus: binders of probe aFGF10 on microarray, primary screen, stem cell growth factor project, biochemical, small-molecule microarray, fluorescence 635/667 (AID 1071).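 Note: score merges 667 nm spot intensity and signal to noise from triplicate slides.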 Conditions: higher = more signal.
Experiment [5] concerns the target Neurogenic locus notch homolog protein 2 (Homo sapiens) (UniProt Q04721). The experiment can be described thus: Notch2 binders on small-molecule microarrays, primary screen, biochemical, small-molecule microarray, 635 nm fluorescence, stem cell growth factors (AID 1073). Conditions: Notch2 binding, higher = more signal.
For experiment [6], the target named is Pro-neuregulin-1, membrane-bound isoform (Homo sapiens) (UniProt Q02297). Put plainly: NRG1 binders on small-molecule microarrays, primary screen, psychiatric disease protein project, biochemical, small-molecule microarray, fluorescence 635/667 (AID 1075).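 Note: score combines 667 nm spot fluorescence with signal to noise.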 The conditions noted are these: NRG1 binding, 635 nm fluorescence, higher = more signal.
Sequence of Pro-neuregulin-1, membrane-bound isoform (Homo sapiens) (Q02297 whole entry, looked up, the tested form may be a part, canonical isoform): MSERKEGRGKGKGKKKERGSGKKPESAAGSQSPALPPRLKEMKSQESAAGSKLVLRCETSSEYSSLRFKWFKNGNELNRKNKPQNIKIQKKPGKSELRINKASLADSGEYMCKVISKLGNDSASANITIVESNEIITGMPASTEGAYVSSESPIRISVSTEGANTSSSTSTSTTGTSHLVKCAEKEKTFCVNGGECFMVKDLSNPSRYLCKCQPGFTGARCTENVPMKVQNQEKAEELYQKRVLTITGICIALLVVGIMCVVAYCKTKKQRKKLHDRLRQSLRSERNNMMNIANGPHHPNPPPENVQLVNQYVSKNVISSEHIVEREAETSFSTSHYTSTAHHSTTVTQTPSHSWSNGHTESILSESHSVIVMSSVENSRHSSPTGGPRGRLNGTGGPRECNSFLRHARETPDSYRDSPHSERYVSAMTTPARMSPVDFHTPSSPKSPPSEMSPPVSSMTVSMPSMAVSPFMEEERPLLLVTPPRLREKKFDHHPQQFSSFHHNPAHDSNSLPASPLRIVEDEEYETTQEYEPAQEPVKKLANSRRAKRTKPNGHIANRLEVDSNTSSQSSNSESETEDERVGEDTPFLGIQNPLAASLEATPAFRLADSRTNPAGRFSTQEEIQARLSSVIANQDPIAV
For experiment [7], the system named is Neuregulin-1 EGF-like domain. Put plainly: binders of neuregulin-1 EGF-like domain, primary screen, biochemical, small-molecule microarray, 635 nm fluorescence (AID 1081).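 Note: binding of the protein to compounds printed on small-molecule microarray slides.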 Conditions: small-molecule microarray binding, higher = more signal.
A short description of experiment [8]: FRG1 promoter luciferase signal modulators, primary screen, FRG1 inhibition for FSHD, cell-based, C2C12 myotubes, firefly/Renilla luciferase, luminescence (AID 1084). The conditions noted are these: higher = more signal, called active from +8 up or from −8 down.
Experiment [9] in a line: binders of probe aFST on microarray, primary screen, stem cell growth factor project, biochemical, small-molecule microarray, fluorescence 635/667 (AID 1086).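 Note: score merges 667 nm fluorescence with signal-to-noise of each printed compound spot.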 The conditions noted are these: higher = more signal.
Experiment [10] is described as follows: binders of probe aHhip on microarray, primary screen, stem cell growth factor project, biochemical, small-molecule microarray, fluorescence 635/667 (AID 1087).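 Note: score merges spot fluorescence at 667nm with spot signal to noise ratio.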 Conditions: higher = more signal.
The test system of experiment [11] is PRMT1 (protein arginine N-methyltransferase 1). Put plainly: PRMT1 binders on small-molecule microarrays, primary screen, biochemical, small-molecule microarray, 635 nm fluorescence (AID 1088).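 Note: binding of Prmt1 protein to compounds spotted on small-molecule microarray slides.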 Conditions: small-molecule microarray binding, higher = more signal.
Experiment [12] can be described thus: yeast growth modulation, basal conditions, primary screen, YJM789 clinical isolate, OD600, 24 h (AID 1089).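 Note: growth of clinical yeast isolate S. cerevisiae YJM 789 seeded 1000 cells per well; test concentration not given here.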 Conditions: S. cerevisiae YJM789 growth, higher = more signal, called active from +8 up or from −8 down.
Experiment [13] is described as follows: fission yeast growth modulation, primary screen, strain 972, OD600, 24 h, no modulator (AID 1090).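 Note: basal condition with compound alone and no growth modifier present; test concentration not given here.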 Conditions: S. pombe 972 growth, higher = more signal, called active from +8 up or from −8 down.
A short description of experiment [14]: S. cerevisiae growth modulation with rapamycin, primary screen, strain BY4716, OD600, 96 h (AID 1091). Note: test concentration not given here. The conditions noted are these: higher = more signal, called active from +8 up or from −8 down.
In experiment [15] the target is Torsin-1A-interacting protein 2 (Homo sapiens) (UniProt Q8NFQ8). The experiment can be described thus: LULL1 binders on small-molecule microarray, primary screen, cell lysate, human LULL1 lysate, 635/667 nm fluorescence (AID 1092).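 Note: probe is lysate of COS7 cells overexpressing human LULL1; score merges per-feature 667 nm fluorescence with signal-to-noise.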 The conditions noted are these: hLULL1 lysate binding, 635 nm fluorescence, higher = more signal.
Sequence of Torsin-1A-interacting protein 2 (Homo sapiens) (Q8NFQ8 whole entry, looked up): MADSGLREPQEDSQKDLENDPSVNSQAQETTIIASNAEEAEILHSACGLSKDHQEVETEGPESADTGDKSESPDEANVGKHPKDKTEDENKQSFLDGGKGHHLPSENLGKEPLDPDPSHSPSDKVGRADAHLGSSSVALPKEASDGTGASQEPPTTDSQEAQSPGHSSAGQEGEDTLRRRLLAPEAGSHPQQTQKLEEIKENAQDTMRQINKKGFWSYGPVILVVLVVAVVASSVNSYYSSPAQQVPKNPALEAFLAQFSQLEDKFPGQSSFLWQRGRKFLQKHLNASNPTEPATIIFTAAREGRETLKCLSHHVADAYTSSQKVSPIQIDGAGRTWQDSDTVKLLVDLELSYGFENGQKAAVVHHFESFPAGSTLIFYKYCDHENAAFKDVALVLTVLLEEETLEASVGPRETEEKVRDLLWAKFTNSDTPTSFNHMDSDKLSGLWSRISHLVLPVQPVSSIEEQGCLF
The nature of experiment [16]: E. coli growth modulation, two-sided OD650, primary screen, E. coli filamentation project, strain DRC41, 24 h (AID 1093).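 Note: MC1000 strain lacking acrAB efflux and sulA so SOS filamentation is blocked; test concentration not given here.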 Conditions: OD650, 24 h, higher = more signal, called active from +8 up or from −8 down.
Experiment [17] can be described thus: small-molecule microarray binders of probe aLefty2, primary screen, biochemical, biotinylated probe, 635/667 nm fluorescence (AID 1094).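 Note: score merges spot fluorescence near 667 nm with spot signal-to-noise ratio.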 Conditions: higher = more signal.
Experiment [18] deals with Noggin (protein binding on small-molecule microarray). The experiment can be described thus: Noggin binders on small-molecule microarray, primary screen, biochemical, 635/667 nm fluorescence (AID 1095).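 Note: score merges 667 nm feature fluorescence with signal to noise over triplicate slides.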 The conditions noted are these: 635 nm fluorescence, higher = more signal.
Experiment [19] addresses Neurogenic locus notch homolog protein 3 (Homo sapiens) (UniProt Q9UM47). The experiment can be described thus: NOTCH3 binders on small-molecule microarray, primary screen, biochemical, 635/667 nm fluorescence (AID 1096). Conditions: NOTCH3 binding, 635 nm fluorescence, higher = more signal.
Experiment [20] in a line: small-molecule microarray binders of probe aEGFR, primary screen, biochemical, biotinylated probe, 635/667 nm fluorescence (AID 1097).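 Note: probe is a biotinylated anti-EGFR antibody binding compounds printed on slides; score combines fluorescence near 667 nm and signal to noise of each spot.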 Conditions: higher = more signal.

Structures are written as SMILES. Active and inactive are the calls of the source.

Sequence of Neurogenic locus notch homolog protein 2 (Homo sapiens) (Q04721 whole entry, looked up, canonical isoform): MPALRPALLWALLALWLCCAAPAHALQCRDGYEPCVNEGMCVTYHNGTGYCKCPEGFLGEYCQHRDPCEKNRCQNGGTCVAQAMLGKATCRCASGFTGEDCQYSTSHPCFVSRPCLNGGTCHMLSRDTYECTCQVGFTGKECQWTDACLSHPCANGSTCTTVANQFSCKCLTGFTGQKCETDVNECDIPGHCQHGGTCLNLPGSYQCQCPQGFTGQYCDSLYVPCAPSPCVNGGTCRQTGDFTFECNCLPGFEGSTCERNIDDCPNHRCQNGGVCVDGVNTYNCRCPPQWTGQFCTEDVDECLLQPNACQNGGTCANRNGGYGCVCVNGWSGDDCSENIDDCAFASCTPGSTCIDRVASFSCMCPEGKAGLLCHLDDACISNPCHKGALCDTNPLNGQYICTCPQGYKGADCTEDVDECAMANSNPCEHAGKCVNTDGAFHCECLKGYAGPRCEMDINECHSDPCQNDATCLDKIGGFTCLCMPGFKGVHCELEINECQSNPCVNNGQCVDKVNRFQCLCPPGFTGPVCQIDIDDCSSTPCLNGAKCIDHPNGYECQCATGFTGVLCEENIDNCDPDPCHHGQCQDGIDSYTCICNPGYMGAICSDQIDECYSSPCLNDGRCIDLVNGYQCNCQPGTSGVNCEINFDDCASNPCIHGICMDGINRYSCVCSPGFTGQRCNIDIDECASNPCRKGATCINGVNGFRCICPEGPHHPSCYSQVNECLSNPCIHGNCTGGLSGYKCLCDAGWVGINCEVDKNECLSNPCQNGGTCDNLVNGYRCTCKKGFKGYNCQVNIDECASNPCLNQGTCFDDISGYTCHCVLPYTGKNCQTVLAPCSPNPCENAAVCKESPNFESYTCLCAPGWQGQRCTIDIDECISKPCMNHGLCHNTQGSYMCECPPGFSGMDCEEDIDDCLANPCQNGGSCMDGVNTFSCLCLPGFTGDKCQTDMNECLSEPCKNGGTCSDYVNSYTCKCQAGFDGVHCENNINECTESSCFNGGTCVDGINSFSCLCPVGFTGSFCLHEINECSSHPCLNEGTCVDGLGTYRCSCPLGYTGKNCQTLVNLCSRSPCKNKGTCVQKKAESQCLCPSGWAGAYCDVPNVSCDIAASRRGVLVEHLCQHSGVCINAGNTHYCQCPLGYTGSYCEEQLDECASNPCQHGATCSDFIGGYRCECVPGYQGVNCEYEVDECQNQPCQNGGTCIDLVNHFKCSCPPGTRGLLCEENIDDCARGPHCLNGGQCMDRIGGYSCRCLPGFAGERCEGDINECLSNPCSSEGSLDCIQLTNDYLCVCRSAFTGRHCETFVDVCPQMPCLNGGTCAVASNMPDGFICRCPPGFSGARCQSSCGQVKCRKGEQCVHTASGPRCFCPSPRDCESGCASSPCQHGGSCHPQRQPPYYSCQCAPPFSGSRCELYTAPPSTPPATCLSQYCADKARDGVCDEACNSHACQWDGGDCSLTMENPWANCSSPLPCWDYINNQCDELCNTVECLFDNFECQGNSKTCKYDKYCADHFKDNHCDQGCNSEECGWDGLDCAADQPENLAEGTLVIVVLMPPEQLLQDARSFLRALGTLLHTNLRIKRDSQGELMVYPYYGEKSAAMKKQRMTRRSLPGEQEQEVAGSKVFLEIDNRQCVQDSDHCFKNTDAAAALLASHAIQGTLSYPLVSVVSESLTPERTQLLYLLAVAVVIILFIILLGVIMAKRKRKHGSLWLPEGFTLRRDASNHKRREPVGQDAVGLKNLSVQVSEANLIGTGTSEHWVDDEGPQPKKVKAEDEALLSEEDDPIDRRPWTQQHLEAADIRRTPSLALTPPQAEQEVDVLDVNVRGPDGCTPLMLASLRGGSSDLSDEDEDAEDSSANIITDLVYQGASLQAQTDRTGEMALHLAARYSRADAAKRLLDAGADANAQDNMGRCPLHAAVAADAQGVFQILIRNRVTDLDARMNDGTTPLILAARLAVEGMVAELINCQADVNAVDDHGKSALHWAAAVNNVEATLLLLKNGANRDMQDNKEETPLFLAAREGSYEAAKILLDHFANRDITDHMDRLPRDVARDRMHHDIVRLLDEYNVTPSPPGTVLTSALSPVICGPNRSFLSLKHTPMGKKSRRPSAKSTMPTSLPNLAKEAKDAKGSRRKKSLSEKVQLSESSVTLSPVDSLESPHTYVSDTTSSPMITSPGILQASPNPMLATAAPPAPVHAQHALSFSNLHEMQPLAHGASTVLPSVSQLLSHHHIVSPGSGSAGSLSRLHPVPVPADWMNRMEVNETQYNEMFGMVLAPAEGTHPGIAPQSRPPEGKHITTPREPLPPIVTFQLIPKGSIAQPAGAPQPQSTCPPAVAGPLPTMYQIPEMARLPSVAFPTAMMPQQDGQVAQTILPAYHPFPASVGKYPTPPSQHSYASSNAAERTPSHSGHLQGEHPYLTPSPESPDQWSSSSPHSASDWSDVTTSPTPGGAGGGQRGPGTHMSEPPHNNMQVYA

`C[N+](C)(C)CCCC[C@@H]1NC(=O)[C@@H]2C[C@H](C(=O)NCCCCCCN)[C@H](c3cccc(OCCO)c3)N2C1=O`: the composite z-score was 2.69 in experiment [1]; 2.09 in experiment [2]; 0.239 in [3]; 0.494 in experiment [4]; 0.731 in experiment [5]; 2.31 in experiment [6]. The composite z-score in experiment [7] is 1.38; in [9], 2.1; in experiment [10], 1.05; in [11], 1.45; in experiment [15], 2.44; in experiment [17], 1.26. The figures for the composite z-score in experiment [18], in experiment [19] and in experiment [20] were 0.47, 0.748 and 0.617, respectively. The z-score in [8] was -0.155 (inactive); in experiment [12], -0.344 (inactive); in experiment [13] it was -4.23 (inactive); in experiment [14] it was -0.244 (inactive); in [16] it was 0.0037 (inactive).
In the case of `[N-]=[N+]=Nc1ccccc1C[C@]1(C(=O)O)COC(c2ccc(OCCCO)cc2)=N1`, the composite z-score was 0.326 in experiment [1]; -1.1 in experiment [2]; -0.11 in experiment [3]; 0.518 in experiment [4]; 0.194 in experiment [5]; 0.614 in experiment [6]. Also, the composite z-score was 1.19 in [7]; 0.205 in experiment [9]; 0.419 in experiment [10]; -0.767 in experiment [11]; 1.66 in experiment [15]; -0.195 in experiment [17]. Moreover, the composite z-score is -0.476 in experiment [18], -0.609 in experiment [19] and -0.0079 in [20]. Moreover, the z-score in experiment [8] is 5.78 (inactive); in experiment [12], -0.458 (inactive); in experiment [13], -0.88 (inactive); in [14], 0.559 (inactive); in experiment [16] it was -0.408 (inactive).
On to `CC[C@@H]1C=C(C(=O)O)[C@H](c2ccc(C#N)cc2)N1S(=O)(=O)c1ccc(C)cc1`, for which the composite z-score in experiment [1] turned out to be 0.6; in [2], 2.35; in experiment [3], 0.0865; in experiment [4] it was 1.09; in experiment [5], 0.905; in [6], 1.25. Moreover, the composite z-score is 1.3 in experiment [7]; 0.145 in experiment [9]; -0.134 in [10]; 0.799 in [11]; 3.47 in [15]; 0.283 in [17]. Moreover, the composite z-score in experiment [18] is -0.911; in [19], 0.314; in [20], 0.122. For the same compound, the z-score was 0.281 (inactive) in experiment [8]; -0.407 (inactive) in experiment [12]; -0.185 (inactive) in experiment [13]; -0.104 (inactive) in [14]; 0.405 (inactive) in experiment [16].
Take `COc1ccc(CCNC(=O)[C@@]2(c3ccc([N+](=O)[O-])cc3)CC(=O)N(C3CCCCC3)[C@@H]2c2ccc(CO)cc2)cc1`: the composite z-score stood at 0.376 in experiment [1]; 0.409 in [2]; 0.0598 in [3]; 0.325 in [4]; 0.58 in experiment [5]; 1.54 in experiment [6]. In addition, the composite z-score in [7] was determined as 1.23; in [9], 0.602; in experiment [10], 0.177; in experiment [11], 1.29; in experiment [15] it was 2.75; in experiment [17], 0.157. The composite z-score in [18] was -0.23; in experiment [19], 0.627; in experiment [20] it was -0.0452. Further, the z-score is -0.517 (inactive) in experiment [8]; 0.812 (inactive) in experiment [12]; -0.501 (inactive) in experiment [13]; 0.361 (inactive) in [14]; 1.3 (inactive) in experiment [16].
For `[N-]=[N+]=Nc1ccccc1C[C@]1(C(=O)NCCN2CCOCC2)COC(c2ccc(OCCCO)cc2)=N1`, the composite z-score is 0.295 in [1]; 1.26 in [2]; -0.27 in experiment [3]; -0.0786 in experiment [4]; 0.722 in [5]; 1.55 in experiment [6]. The composite z-score was 1.39 in experiment [7]; 0.143 in [9]; -0.0994 in experiment [10]; 1.29 in experiment [11]; 3.03 in experiment [15]; 0.194 in experiment [17]. Further, the results for the composite z-score in experiment [18], in experiment [19] and in [20] were 0.0424, 0.0221 and 0.0433, respectively. Also, the z-score in [8] was 0.706 (inactive); in [12] it was -0.877 (inactive); in experiment [13] it was -2.27 (inactive); in [14], -1.46 (inactive); in experiment [16], 2.56 (inactive).
